Results: article PMC10163288
The list is a sample of the results. The hit rate among all sequences tested is not known here.

B1: il10ra_site1_normal_mot_HHH_b2_02386_000000054_0001_1_20_H_._HHH_b2_05043_0001_0000400073_0000003_0 (protein)
chain: SSSSTDESYELLREAIEEVIRLYKEGNPEEAEKVVEEVARRLEELGNPLAARQLENLLRLLSSSS
B2: il10ra_site1_normal_mot_HHH_b1_04771_000000013_0001_40_56_H_._HHH_b2_04957_af2_0001_0000100002_0000001_1 (protein)
chain: SSSSSEEVEEAVELSTKAFRLALRGNDEEAEEVLKEALKIAEEGNDPRIREVVEDLLQALSSSSS
B3: il10ra_site1_normal_mot_HHH_b1_01879_000000050_0001_1_18_H_._HHH_b1_00727_af2_0001_0000600044_0000002_0_af2pred_0001 (protein)
chain: SSSSSEEVLRLLLEALKLIRRGDLEEAEEVLKEMERLAEELNDEQARRAVEVLKRLLEELGSSSS
B4: il10ra_site1_sap_19_mot_HHH_b2_00335_000000038_0001_43_57_H_._HHH_b1_03234_0001_0000400063_0000002_0_0001 (protein)
chain: SSSSEAVKRVAELLREASKLQNDGNPEEAERVAEEALEVAEEGNNPLLEWQARFLLHRIRNSSSS
B5: il10ra_site1_normal_mot_HHH_b1_02708_af2_000000019_0001_23_39_H_._e0a7e7c149437fae01dc270677924e9f_0001_1_0001_0000100001_0000001_0 (protein)
chain: SLEEEVTELVRELGLPPMVESAVRSFVLAKELGDEEYLKIAEHFLEAQARRDPNVEEVLRFLRER
B6: il10ra_site1_normal_mot_HHH_b2_04646_000000019_0001_1_20_H_._HHH_b2_05789_af2_0001_0000400029_0000001_0 (protein)
chain: SSSSSDEEEAREEAERLLEEAEQIEDRHEVARLLYRASRLAAEGQDDELARRLVKLFARLSSSSS
B7: il10ra_site1_normal_mot_HHH_b2_00475_000000107_0001_44_57_H_._HHH_b2_01638_af2_0001_0000900052_0000002_0 (protein)
chain: SSSSEAEQRVAELLFRALRLLYEGNPEEAKEVVEEARRLAEENNDEELEEYVRILKHFIESHSSS
B8: il10ra_site1_normal_mot_8756ee2cf497b5429c717dfc0c0bcfd6_0001_000000186_0001_1_13_H_._HHH_b2_00335_af2_0001_0000300021_0000001_0_af2pred_0001 (protein)
chain: SSSSSDRLRELLELLRRIIELSRDGDPEEARKLIEEAQELAEELNDEVAKAILEFLEEHVNSSSS
B9: il10ra_site1_normal_mot_HHH_b1_00999_000000080_0001_41_55_H_._HHH_b1_02031_af2_0001_0000100001_0000001_0 (protein)
chain: SSSSSDEEEEEVERLLEEAEKIPDPRERNEILLEALHIALELGDEELLQLVWKVVKELGSSSSSS
B10: il10ra_site1_normal_mot_HHH_b1_05326_000000242_0001_1_20_H_._HHH_b1_05311_0001_0000100004_0000001_0 (protein)
chain: SSSSSSDEALELSRRAFKAALHGNPEEARELLEEALELAEERGDERLARIIQDLLKVLSSSSSSS

Molecular target: il10ra, Q13651
Sequence (Q13651 whole entry): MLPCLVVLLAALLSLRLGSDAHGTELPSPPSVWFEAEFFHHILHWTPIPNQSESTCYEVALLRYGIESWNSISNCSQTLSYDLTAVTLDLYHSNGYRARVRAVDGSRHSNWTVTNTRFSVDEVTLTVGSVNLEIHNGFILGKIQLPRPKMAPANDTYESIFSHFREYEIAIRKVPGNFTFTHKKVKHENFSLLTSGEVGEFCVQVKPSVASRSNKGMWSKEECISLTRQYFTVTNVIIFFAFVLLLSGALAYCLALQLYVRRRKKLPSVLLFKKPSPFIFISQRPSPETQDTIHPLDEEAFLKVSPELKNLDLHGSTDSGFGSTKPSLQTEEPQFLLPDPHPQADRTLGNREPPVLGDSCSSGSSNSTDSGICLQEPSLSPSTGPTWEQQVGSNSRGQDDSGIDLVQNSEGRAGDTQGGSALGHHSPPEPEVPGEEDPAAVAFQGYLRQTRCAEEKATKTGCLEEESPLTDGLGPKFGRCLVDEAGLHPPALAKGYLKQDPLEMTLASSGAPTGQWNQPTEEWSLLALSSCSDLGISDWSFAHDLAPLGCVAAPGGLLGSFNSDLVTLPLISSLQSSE
Assay: yeast display titration

Apparent Kd, inactive:
B1 no binding seen
B2 no binding seen
B3 no binding seen
B4 no binding seen
B5 no binding seen
B6 no binding seen
B7 no binding seen
B8 no binding seen
B9 no binding seen
B10 no binding seen
